# SARS PLpro yeast: inhibitors of SARS-CoV papain-like protease in yeast; S. cerevisiae expressing SARS-CoV PLpro, growth rescue; Potency, µM (series often up to 32.9 µM), without a hit: top-dose activity, positive = growth rescue, most hits filed as activators; hit rate 0.19% among 330,000; further: potency means the concentration at half of the fitted maximal effect; 0% is about no effect; nearly all actives have a fitted effect of over 55% in size
# Shiga toxin inh: inhibitors of Shiga toxin in Vero cells; Vero cells, Shiga toxin protein synthesis inhibition reporter; inhibition, % at 38.7 µM; hit rate 9.2% among 290,000; in the data active means inhibition mostly above about 28%, no sharp cut-off; inactive means mostly below about 43%; further: 0% is about no effect
# Cycloheximide cs: counter-screen hit for Shiga toxin inhibitors, cycloheximide; cell reporter, cycloheximide protein synthesis inhibition counterscreen; max response, %; hit rate 12% among 300,000; AID 2314; in the data active means max response mostly above about 13%, no sharp cut-off; inactive means mostly below about 14%; further: read at 38.3 µM for the half of the compounds with a filed dose; 0% is about no effect
# NS1 inh: inhibitors of influenza NS1 protein function; AID 2326; Potency, µM (highest dose often 46.1 µM), for the others: at the highest dose activity, positive = more growth; hit rate 0.4% among 270,000; further: potency means the concentration at half of the fitted maximal effect; actives are rising curves; nearly all actives have a fitted effect of over 50% in size
#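 Read-out: OD600 growth recovery of NS1-expressing budding yeast. Cells grown overnight at 30C in -URA glucose medium, washed, resuspended and diluted 1:100 in 2% galactose assay medium, pH 6.0. Same strain lacking NS1 served as positive control.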
# * hit, by the source's call; ? = inconclusive; nt = no result shown; + = active, no number. Only some compounds are listed: those with a hit (about 12% of all), similar ones and a draw of the others. Unless noted, the call rests on the fitted dose curve.
SMILES,SARS PLpro yeast,Shiga toxin inh,Cycloheximide cs,NS1 inh
Cc1cc(C(=O)CSc2nnnn2C)c(C)n1Cc1ccco1,-1%,87*,71*,2%
Cc1ccc2nc(N/N=C/c3ccco3)cc(C)c2c1,2%,72*,51*,-8%
COc1ccc(-c2csc(NC(=O)CSCC(=O)Nc3cc(C)on3)n2)cc1,-1%,nt,nt,nt
CC1(C)CC(NC(=O)c2cc(S(=O)(=O)N3CCOCC3)ccc2Cl)CC(C)(C)N1,4%,nt,nt,nt
c1ccc(-c2nnc(-c3ccccn3)nn2)nc1,nt,nt,nt,-73%
Cc1ccn2c(NCc3ccccc3)c(-c3cccs3)nc2c1,-4%,55*,30*,-7%
COc1ccccc1N(O)C1CC(=O)N(c2ccc(F)cc2)C1=O (stereo not given),-36%,61*,32*,-2%
Fc1cccc(Nc2nc3ccccc3n3nnnc23)c1,7%,57,22,-1%
N#Cc1ccc(-c2cccnc2)nc1SCC(=O)c1ccccc1,-3%,82*,37*,1%
COc1ccc(OC)c(S(=O)(=O)n2ccc(C)n2)c1,0%,-2,-1,-2%
C=CCNC(=O)c1ccc(-c2nc(-c3ccccc3)cs2)cc1,-1%,51*,33*,4%
Cc1cc(Cl)ccc1NC(=S)NCc1ccc(Cl)cc1,2%,10,-1,21%
COc1ccc(/C=C2\CCc3ccccc3C2=O)cc1OC,-23%,139*,52*,-73%
Cc1ccc(F)c(NC(=O)c2ccc(Cn3cc(Cl)cn3)cc2)c1,-2%,37,39*,-33%
O=C(NCc1ccc(Cl)cc1)c1noc2c1CCCC2,-3%,40*,25*,-43%
COc1ccc(-c2nsc3c(N4CCCCC4)ncnc23)cc1,1%,100*,58*,-1%
Fc1ccc(N2N=C(c3cccs3)CC2c2ccccc2)cc1 (stereo not given),-6%,20,11,nt
O=C(O)c1cc(-c2ccc3c(c2)OCO3)nc2ccc(Cl)cc12,0%,30,8,-23%
C/C(=N/NC(=O)OC(C)(C)C)c1ccco1,-5%,66*,29*,7%
COC(=O)c1ccc(C(=O)NC2CCCN(Cc3ccc(Cl)cc3)C2)nc1 (stereo not given),2%,-5,-1,-1%
COc1ccc(C2=NN(S(C)(=O)=O)C(c3ccc4nccnc4c3)C2)cc1 (stereo not given),-3%,60*,79*,0%
COc1cccc(NC(=O)Cc2nnc(SCCOc3ccccc3)n2C)c1,-1%,-9,-3,-7%
CC1=Nc2ccccc2N=C(N)C1c1ccccc1 (stereo not given),-6%,67*,40*,-54%
O=c1c2ccccc2nc(/C=C/c2c[nH]c3ccccc23)n1CCO,0%,65*,38*,-2%
O=C(CCN1C(=O)c2ccccc2C1=O)Nc1nc2ccccc2s1,?,-38,19*,-7%
SMILES,SARS PLpro yeast,Shiga toxin inh,Cycloheximide cs,NS1 inh
CCOC(=O)c1ccc(NCc2ccc(N(C)C)cc2)cc1,-3%,-7,2,-7%
Cc1cc(Br)ccc1OCC(=O)N1CCCCCC1,2%,27,25*,-2%
COc1ccc(C2=CSC3=NNC4(CCCCC4)NN23)cc1,0%,102*,35*,nt
COc1ccc(S(=O)(=O)Nc2c(O)c3ccccc3oc2=O)cc1,7%,69*,15*,3%
CCOC(=O)CNC(=O)CSc1nnc(Cn2c(=O)sc3ccccc32)n1C,-17%,11,18*,2%
CC(NC(=O)Nc1ccc(Cl)c(Cl)c1)C(c1ccccc1)N1CCOCC1 (stereo not given),-109%,-13,2,-31%
CCCSc1nsc(NC(=O)CC)n1,0%,72*,38*,-1%
O=C(N/N=C/C(Cl)=C\c1ccccc1)c1ccco1,-4%,113*,48*,-60%
CCc1cc2c(=O)n(C(C)C(=O)OC3CCCCC3)cnc2s1 (stereo not given),-2%,37*,41*,-9%
Cc1cccc(NC(=S)NC(=O)CCc2ccccc2)c1C,10%,22,18*,-1%
CC(=O)Nc1ccc(NC(=O)c2c(-c3ccccc3)noc2C)cn1,0%,-5,-2,9%
COc1cc(OC)c(NC(=O)CCCn2c(=O)oc3ccccc32)cc1Cl,23%,-14,-2,-3%
NC(=O)c1ccccc1N/C=C/C(=O)c1ccc(Cl)cc1,4%,49*,52*,-75%
COc1nc(C)ccc1-c1noc(-c2cccnc2)n1,-1%,nt,19*,-7%
CS(=O)(=O)c1ccc(C(=O)Nc2cc(-c3ccccc3)nn2-c2ccccc2)cc1,2%,nt,nt,nt
CC1CCCN(C(=O)CSc2nc3ccccc3o2)C1 (stereo not given),-1%,61*,21,-18%
CCN(CC)CCCNC(=O)Cn1ncn2cccc2c1=O,-7%,-3,-2,6%
O=C(N/N=C/c1cccc(Br)c1)c1ccc(Cn2cc(Br)cn2)o1,12%,56*,17,-1%
Cc1ccnc(NCc2ccccc2O)c1,-5%,nt,14*,-8%
CCCCC(=O)NC(=S)Nc1cccc(C(=O)O)c1,-1%,60*,9,0%
Cn1cc(Br)c(C(=O)NNC(=O)c2ccc(Br)cc2)n1,-13%,+,35*,-19%
Nc1cc[n+](CC(=O)c2ccccc2)cc1,0%,-4,-1,10%
Cc1ccc(NC(=S)NNC(=S)Nc2cccc(C(F)(F)F)c2)cc1,-4%,23,-2,-4%
Cc1ccc(NC(=O)COc2ccc(N(C)C(=O)C(C)(C)C)cc2)cc1S(=O)(=O)N1CCCCC1,-2%,nt,nt,nt
O=C(Nc1cccc(Cl)c1)Nc1ccnc(-c2cccnc2)n1,1%,-3,12,4%
SMILES,SARS PLpro yeast,Shiga toxin inh,Cycloheximide cs,NS1 inh
Nc1ccc(-c2nc3c(Cl)c(N)ccc3[nH]2)cc1,-5%,78*,15,-2%
O=S1(=O)C=C(SCCN2CCCCC2)c2ccccc21,25%,37*,26*,3%
Cc1cccc2cc(C#N)c(N3CCN(C)CC3)nc12,-10%,-7,0,-11%
CCN(CC)CCCNC1=C(Cl)C(=O)c2ccccc2C1=O,-1%,30,2,-9%
Cc1[nH]n(-c2ccc(Br)cc2)c(=O)c1/C=N/NC(=O)c1ccccc1,1%,92*,28*,-19%
CCOC(=O)CN1C(=O)S/C(=C/C=C/c2ccc(N(C)C)cc2)C1=O,2%,15,30*,20%
COc1ccc(C(c2nnnn2C(C)C)N2CCN(C(=O)c3ccco3)CC2)cc1 (stereo not given),-2%,-13,-8,-10%
CCC(=O)Nc1cccc(-c2csc(-c3ccccc3)n2)c1,-110%,62*,54*,-47%
COc1ccc(NC(=O)c2ccc3c(=O)n4c(nc3c2)CCCCC4)cc1,-8%,29,21*,-2%
CS(=O)(=O)N1N=C(c2ccc3nccnc3c2)CC1c1ccccc1 (stereo not given),2%,35,17*,9%
Cc1ccc(NCCC(=O)c2ccc(Cl)cc2)cc1,-1%,9,-3,-7%
O=C(Nc1ccc2nc(-c3ccco3)[nH]c2c1)c1ccco1,-13%,45*,33*,-47%
COc1ccc(N2CCOCC2)c(NC(=O)c2ccc3c(c2)OCO3)c1,-2%,-5,-2,-9%

# Screens deposited in PubChem BioAssay by National Center for Advancing Translational Sciences (NCATS).
